The text below walks through data of PubChem BioAssay (NCATS).

Where “and” joins values, the source holds several entries; their conditions need not be identical. Equal entries are not always repeated. Records with an inconclusive call do not appear. Calls of active or inactive are those of the source. Unless noted, the call rests on the fitted dose curve; in most records, active means well fitted curve in the direction sought with a large enough effect; inconclusive means small, poorly fitted or top-dose-only effect, or another doubt; inactive means no such curve, though single readings can be large; an effect the other way counts as inactive or inconclusive.

The nature of assay [1]: Cell Viability - Hek293 (AID 427;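 active means compounds whose dose-response curve shows a full or clear partial loss of cell viability, called from curve shape rather than a numeric limit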;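 further: potency means the concentration at half of the fitted maximal effect; cells exposed to compound for 40 hours at 37 °C before reading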). The settings on record: qHTS. Put shortly: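 HEK293 cells in complete medium were exposed to compound for 40 hr at 37 °C, then cellular ATP was read by CellTiter-Glo luminescence. Data were normalized to DMSO (basal) and 100 uM tamoxifen (100% inhibition), and AC50 came from Hill fits.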
A short description of assay [2]: Cell Viability - SK-N-SH (AID 435; calls by dose curve;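 further: potency means the concentration at half of the fitted maximal effect; compound exposure lasted 40 h at 37 °C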). The settings on record: SK-N-SH neuroblastoma cell viability qHTS. Put shortly: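 CellTiter-Glo ATP luminescence, 20 min RT read; cells pre-plated 5 hr, compound 40 hr at 37 °C, 1500 cells/well, complete medium. Normalized DMSO = 0, 100 uM tamoxifen = 100% inhibition; Hill-fit AC50.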
For orientation: Quantitative high-throughput screening tests each substance at several concentrations.

Assay [3] is described as follows: Cell Viability - H-4-II-E (AID 543). Further: on the % scale 0 is the no-effect control and ±100 the full control effect; nearly all actives have a fitted effect of over 35% in size. Conditions: H-4-II-E rat hepatoma viability; series mostly up to 92.2 µM. Put shortly: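 Rat hepatoma H-4-II-E cells (1500/well) were plated, incubated 5 hr at 37 °C, then exposed to compounds for 40 hr at 37 °C. Cellular ATP was read by CellTiter-Glo luminescence; AC50 came from Hill-equation fits of concentration-response data.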

Assay [4] in a line: Cell Viability - SH-SY5Y (AID 544).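 Further: 0% = DMSO alone and -100% = 100 µM tamoxifen; nearly all actives have a fitted effect of over 55% in size.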 The settings on record: SH-SY5Y neuroblastoma cell viability; viability change, negative = cytotoxic: at 92.2 µM (top of the series). A digest of the protocol: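 Human neuroblastoma SH-SY5Y cells (1500/well) in complete medium were exposed to compounds for 40 hr at 37 °C; intracellular ATP was then quantified by CellTiter-Glo luminescence after 20 min at room temperature. AC50 came from Hill-equation concentration-response fits.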

Assay [5] is described as follows: Cell Viability - LYMP2-001 (AID 921).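 Further: 0% = DMSO only and full inhibition = tetraoctylammonium bromide control wells; nearly all actives have a fitted effect of over 70% in size.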 Conditions: LYMP2-001 lymphoblastoid cell viability; series mostly up to 92.2 µM. Put shortly:
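CellTiter-Glo luminescence (intracellular ATP) after 24 hr compound exposure at 37 C, 2500 lymphoblastoid cells/well in complete medium. AC50 fitted with standard Hill equation; tetraoctylammonium bromide positive control.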

A short description of assay [6]: MultiTox-Fluor Cytotoxicity Assay - LYMP1-001 - Live Cells (AID 947).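 Further: 0% = DMSO only and full inhibition = tetraoctylammonium bromide control.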 Conditions: LYMP1-001 lymphoblastoid cells, live-cell protease fluorescence viability; series mostly up to 92.2 µM.
The nature of assay [7]: Cell Viability - LYMP2-005 (AID 967).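 Further: plate controls were DMSO only for no effect and 92 µM tetraoctylammonium bromide control for full effect.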 Conditions: LYMP2-005 lymphoblastoid cell viability; series mostly up to 92.2 µM. A digest of the protocol: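 Steps: seed 2500 LYMP2-005 cells/well, incubate 5 h at 37 C, add compound, incubate 24 h at 37 C, add CellTiter-Glo, wait 30 min at RT, read luminescence. Concentration-response data fitted to Hill equation for AC50.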
The nature of assay [8]: Cell Viability - LYMP2-009 (AID 968).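 Further: 0% = DMSO alone and the full-kill end = tetraoctylammonium bromide at 92 µM; nearly all actives have a fitted effect of over 55% in size.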 The settings on record: LYMP2-009 lymphoblastoid cell viability; series mostly up to 92.2 µM.
Assay [9] in a line: Cell Viability - LYMP2-015 (AID 971).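 Further: 0% = DMSO only and full effect = 92 µM tetraoctylammonium bromide; nearly all actives have a fitted effect of over 55% in size.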 Conditions: LYMP2-015 lymphoblastoid cell viability; series mostly up to 92.2 µM. A digest of the protocol: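 Human lymphoblastoid cells (2500/well) in complete medium were preincubated 5 hr at 37 C, then compound-treated 24 hr at 37 C. Intracellular ATP was read by CellTiter-Glo luminescence after 30 min at room temperature; AC50 came from Hill-equation concentration-response fits.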

Assay [10] can be described thus: Cell Viability - LYMP2-019 (AID 973).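 Further: 0% = DMSO alone and full effect = 92 µM tetraoctylammonium bromide; nearly all actives have a fitted effect of over 55% in size.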 The settings on record: LYMP2-019 lymphoblastoid cell line viability; series mostly up to 92.2 µM. Put shortly: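 Human lymphoblastoid cells were seeded at 2500 cells/well, preincubated 5 hr at 37 C, then exposed to compounds for 24 hr at 37 C in complete medium. Intracellular ATP was measured by CellTiter-Glo luminescence; AC50 from Hill fits.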

The nature of assay [11]: Cell Viability - LYMP2-021 (AID 974). Conditions: LYMP2-021 lymphoblastoid cells viability; series mostly up to 92.2 µM. A digest of the protocol:
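Human lymphoblastoid cells (2500/well) were preincubated 5 hr at 37 C, then exposed to compounds for 24 hr at 37 C in complete medium. Intracellular ATP was read by CellTiter-Glo luminescence; AC50 came from Hill-equation fits of concentration-response data.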

A short description of assay [12]: Cell Viability - LYMP2-002 (AID 977).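 Further: compound exposure lasted 24 h at 37 °C; plate controls were DMSO only for no effect and 92 µM tetraoctylammonium bromide for full effect.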 Conditions: LYMP2-002 lymphoblastoid cell viability, qHTS; series mostly up to 92.2 µM. Put shortly:
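Cytotoxicity is scored as concentration-dependent loss of cellular ATP in a human lymphoblastoid line after 24 hr compound treatment at 37 C. AC50 is obtained by modelling concentration-response data with the Hill equation.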

Assay [13] is described as follows: Cell Viability - LYMP2-010 (AID 981). Conditions: LYMP2-010 lymphoblastoid cell viability, qHTS; series mostly up to 92.2 µM. Put shortly:
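Human lymphoblastoid LYMP2-010 cells (2500/well) were preincubated 5 hr at 37 C, then exposed to compounds for 24 hr at 37 C in complete medium. Intracellular ATP was measured by CellTiter-Glo luminescence after 30 min at room temperature; AC50 from Hill-fitted concentration-response.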

Assay [14] can be described thus: Cell Viability - LYMP2-012 (AID 982). Conditions: LYMP2-012 lymphoblastoid cell viability qHTS; series mostly up to 92.2 µM.
The nature of assay [15]: qHTS assay for small molecule agonists of retinoid X receptor alpha signaling (AID 588544). The settings on record: HEK293T RXRa-UAS-bla, beta-lactamase reporter, 18 h; 530 nm emission.
Assay [16] in a line: qHTS assay for small molecule antagonists of retinoid X receptor alpha signaling (AID 588546; active means well fitted inhibition curve with a large enough effect in the signal ratio, with a control signal flat, not every such curve was filed as active; the % refers to the signal ratio;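 further: cells stimulated with 9-cis-retinoic acid as agonist; on the % scale 0 is the no-effect control and ±100 the full control effect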). Conditions: HEK293T RXRa-UAS-bla, beta-lactamase ratio, antagonist mode; measured here: W530 green channel, cytotoxicity proxy. A digest of the protocol: (§1)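 Beta-lactamase reporter inhibition, read as CCF4 fluorescence ratio (ex 405, em 460/530 nm) after 2 h at RT. HEK293T UAS-bla cells, 2500/well, were stimulated with 9-cis-RA at 500 or 100 nM final alongside test compound for 18 h at 37 C.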

Assay [17] has as its target Retinoic acid receptor RXR-alpha (Homo sapiens) (UniProt P19793). Described as above. Conditions: HEK293T RXRa-UAS-bla, beta-lactamase ratio, antagonist mode. Put shortly: as §1
Assay [18] can be described thus: qHTS assay for small molecule disruptors of the mitochondrial membrane potential - 5 hr assay (AID 651755; calls by dose curve; further: nearly all actives have a fitted effect of over 40% in size; further: potency means the concentration at half of the fitted maximal effect). Conditions: JC-1-type ratio dye; series mostly up to 92.2 µM. A digest of the protocol:
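HepG2, 2,000 cells/well, overnight attach; cpd or DMSO 5 hr, 37C/5% CO2; Mito-MPS 30 min 37C; fluor 490/535 + 540/590 nm.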

A short description of assay [19]: qHTS assay for small molecule agonists of the antioxidant response element (ARE) signaling pathway measured by Nrf2-dependant transcriptional activity (AID 720636; active means well fitted curve in the direction sought with a large enough effect in the repeat runs; an effect the other way counts as inactive or inconclusive; further: % of control where 0% means no effect). Conditions: ARE-luc HepG2, Nrf2 luciferase reporter, 16 h; series mostly up to 92.4 µM. Put shortly: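 Attachment 6 hr at 37 C, then compound versus DMSO vehicle for 16 hr in ARE-luc HepG2 cells (1% dialyzed FBS); luminescence recorded 30 min after ONE-Glo addition at room temperature.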

Assay [20] can be described thus: Cell Viability - N2a (AID 540).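 Further: plate controls were DMSO alone for no effect and tamoxifen control for full effect; nearly all actives have a fitted effect of over 45% in size.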 The settings on record: N2a mouse neuroblastoma cell viability; activity change, negative = cytotoxicity: at 92.2 µM (top of the series). Put shortly:
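Mouse neuroblastoma N2a cells (1500/well) were preincubated 5 hr at 37 °C, then exposed to compounds for 40 hr at 37 °C in complete medium. Viability was read as intracellular ATP by CellTiter-Glo luminescence; AC50 from Hill fits.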

Retinoic acid receptor RXR-alpha (Homo sapiens), sequence (P19793 whole entry, looked up): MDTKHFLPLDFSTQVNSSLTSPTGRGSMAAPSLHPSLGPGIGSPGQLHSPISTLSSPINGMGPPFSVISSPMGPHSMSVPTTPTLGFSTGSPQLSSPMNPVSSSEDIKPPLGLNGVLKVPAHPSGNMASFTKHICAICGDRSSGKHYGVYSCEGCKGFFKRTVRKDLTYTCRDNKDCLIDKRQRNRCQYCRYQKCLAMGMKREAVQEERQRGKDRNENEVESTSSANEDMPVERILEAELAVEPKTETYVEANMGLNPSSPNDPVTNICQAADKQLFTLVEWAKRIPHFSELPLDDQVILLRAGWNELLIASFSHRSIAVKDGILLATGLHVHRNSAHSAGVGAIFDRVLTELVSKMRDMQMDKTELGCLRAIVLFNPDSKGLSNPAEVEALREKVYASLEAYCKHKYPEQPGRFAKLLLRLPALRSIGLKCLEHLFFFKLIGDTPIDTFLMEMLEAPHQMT

On to `OCC(CBr)(CBr)CBr`, for which the Potency in [1] and in assay [2] was > 92 µM (inactive) each time. Moreover, the Potency result in assay [3], in assay [4], in assay [5], in assay [6], in [7] and in assay [8] was “inactive” each time. For the same compound, the Potency result in [9], in assay [10], in [11], in [12], in assay [13] and in assay [14] was “inactive” in each case. In addition, the Potency result in [18] and in assay [19] was “inactive” throughout. In addition, the max response is -4.28% in assay [15], -12.3% in assay [16] and 0.481% (inactive) in assay [17].

For `CCCCC(CC)COC(=O)COc1ccc(Cl)cc1Cl` (configuration not stated), the Potency in assay [1] and in [2] was > 92 µM (inactive) each time. Besides, the activity change, negative = cytotoxicity in assay [20] is 1.51% (inactive). The Potency result in [3], in assay [4], in [5], in assay [6], in assay [8] and in assay [9] was “inactive” throughout. Also, the Potency entry in assay [10], in assay [11], in assay [12], in assay [13], in assay [14] and in assay [18] was “inactive” each time. Besides, the Potency entry in [19] is “inactive”. Further, the max response in [15] is 5.67% and -6.26%; in assay [16], 0.541% and -5.28%; in [17], 18.5% (inactive) and 4.05% (inactive).

On to `COc1ccc(C)cc1N`, for which the Potency in [1] and in assay [2] was > 92 µM (inactive) each time. The activity change, negative = cytotoxicity in assay [20] was -14.1% (inactive). Besides, the Potency result in assay [3], in [5], in [6], in assay [7], in assay [8] and in assay [9] was “inactive” throughout. In addition, the Potency entry in assay [10], in assay [11], in [12], in assay [13], in assay [14] and in assay [18] was “inactive” each time. The Potency result in [19] was “inactive”. Besides, the max response was -1.98% in assay [15], -0.963% in assay [16] and 10.5% (inactive) in assay [17].

In the case of `Oc1c(Cl)cc(Cl)c(Cl)c1Cl`, the Potency in assay [1] was > 92 µM (inactive); in assay [2], > 92 µM (inactive); in [18], 37.6 µM (active). For the same compound, the Potency result in [3], in [5], in assay [6], in assay [7], in assay [8] and in assay [9] was “inactive” throughout. The Potency entry in [10], in assay [11], in assay [12], in assay [13], in [14] and in assay [19] was “inactive” throughout. Further, the max response in assay [15] is 23.7% and -14.7%; in assay [16], -1.63% and -16.2%; in [17], 4.04% (inactive) and 5.02% (inactive).

`CN(C)c1ccc(Cc2ccc(N(C)C)cc2)cc1`: the Potency in assay [1] and in assay [2] was > 92 µM (inactive) throughout. Further, the activity change, negative = cytotoxicity in assay [20] is -41% (inactive). Besides, the Potency result in assay [4], in assay [5], in assay [6], in [7], in assay [8] and in assay [9] was “inactive” in each case. Moreover, the Potency entry in assay [10], in assay [11], in assay [12], in [13], in [14] and in assay [19] was “inactive” each time. The max response in assay [16] is 3.74% and -6.02%; in [17], 1.04% (inactive) and -36.9% (inactive).

`C/C(Cl)=C/CCl`: the Potency in assay [1] and in [2] was > 92 µM (inactive) in each case. Besides, the activity change, negative = cytotoxicity in assay [20] is -6.1% (inactive). Besides, the Potency result in [3], in [4], in assay [5], in [6], in [7] and in assay [8] was “inactive” throughout. The Potency result in assay [9], in [10], in assay [11], in assay [12], in assay [13] and in assay [14] was “inactive” each time. The Potency result in [18] and in [19] was “inactive” in each case. Besides, the max response is -5.41% in [15], -2.04% in [16] and 6.91% (inactive) in assay [17].
